We go through 4 compounds from PubChem BioAssay (NCI).

About 79,000 compounds went through this panel and 15% of them were active in at least one assay; those are over-represented in the sample as a whole. Values without a mark were called inactive. Activity calls are given as the source filed them. Cut-off read from the data, not from the text of the source: active = growth inhibition above about 70%; inactive = the rest.

Assay [1] can be described thus: NCI Yeast Anticancer Drug Screen. Data for the rad50 strain (AID 155).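 Note: 0% = growth of vehicle-only cultures of the same strain.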 The note with it: S. cerevisiae rad50 strain growth inhibition, hits give high values. The essentials: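 Readout: growth inhibition relative to vehicle-treated cultures. Compound exposure was carried out in a genetically defined yeast strain deficient in DNA damage repair.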
The nature of assay [2]: NCI Yeast Anticancer Drug Screen. Data for the mec2-1 strain (AID 157). Conditions: S. cerevisiae mec2-1 strain, hits give high values. The essentials:
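Compounds were applied to mec2-1 yeast cells. Their growth was then compared with that of vehicle-treated cultures to give growth inhibition.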

A short description of assay [3]: NCI Yeast Anticancer Drug Screen. Data for the sgs1 mgt1 strain (AID 161).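 Note: 0% = growth of cultures given vehicle only.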 The note with it: S. cerevisiae sgs1 mgt1 strain, hits give high values. In outline: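 Growth of a repair-deficient yeast mutant was monitored after compound treatment and expressed as inhibition relative to vehicle-treated cultures.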
Assay [4] can be described thus: NCI Yeast Anticancer Drug Screen. Data for the cln2 rad14 strain (AID 165).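 Note: 0% = growth equal to vehicle treated cultures.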 The note with it: S. cerevisiae cln2 rad14 strain, hits give high values. In outline:
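Strain: cln2 rad14 yeast, altered in cell cycle control and DNA damage repair. Read-out: growth inhibition vs vehicle.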

Assay [5] is described as follows: NCI Yeast Anticancer Drug Screen. Data for the bub3 strain (AID 167). The note with it: S. cerevisiae bub3 mutant strain, hits give high values. The essentials: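 Readout: yeast growth inhibition, expressed relative to vehicle-only wells. The test organism is a mutant strain from a panel with lesions in DNA repair or checkpoint genes.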
Assay [6] can be described thus: NCI Yeast Anticancer Drug Screen. Data for the mlh1 rad18 strain (AID 175). The note with it: S. cerevisiae mlh1 rad18 strain growth inhibition, hits give high values. The essentials:
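A repair-deficient yeast strain is exposed to test compound, and growth is scored relative to vehicle-treated controls.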

Where [7] appears, read: at 5.0 µM (retest, dose inferred, filed as 0.5).
The mark [8] stands for this setting: at 50.0 µM (retest, dose inferred, filed as 5.0).

With `O=C(CBr)Oc1ccc(-c2cccc(Br)c2)cc1`, the growth inhibition in assay [1] (setting [7]) was 1%; in assay [1] (setting [8]), 99% (active); in assay [1] (at 50.0 µM) it was 99.7% (active); in assay [2] (setting [7]), 6%; in assay [2] (setting [8]), 99% (active); in assay [2] (at 50.0 µM) it was 99.5% (active). Moreover, the growth inhibition in assay [3] (setting [7]) was 15%; in assay [3] (setting [8]), 100% (active); in assay [3] (at 50.0 µM) it was 99.6% (active); in assay [4] (setting [7]), -14%; in assay [4] (setting [8]), 99% (active); in assay [4] (at 50.0 µM), 98.6% (active). Besides, the growth inhibition in assay [5] (setting [7]) is -6%; in assay [5] (setting [8]), 99% (active); in assay [5] (at 50.0 µM), 99.6% (active); in assay [6] (setting [7]), 4%; in assay [6] (setting [8]), 99% (active); in assay [6] (at 50.0 µM), 99.2% (active).
Take `CC(=O)Nc1ccc(S(=O)(=O)N/N=C/c2cc(I)cc([N+](=O)[O-])c2O)cc1`: the growth inhibition was 9% in assay [1] (setting [7]); 71% (active) in assay [1] (setting [8]); 89% (active) in assay [1] (at 50.0 µM); 10% in assay [2] (setting [7]); 81% (active) in assay [2] (setting [8]); 81.5% (active) in assay [2] (at 50.0 µM). Further, the growth inhibition in assay [3] (setting [7]) is 14%; in assay [3] (setting [8]), 69%; in assay [3] (at 50.0 µM), 89.7% (active); in assay [4] (setting [7]), 1%; in assay [4] (setting [8]), 35%; in assay [4] (at 50.0 µM), 83.1% (active). For the same compound, the growth inhibition was 1% in assay [5] (setting [7]); 47% in assay [5] (setting [8]); 70.5% (active) in assay [5] (at 50.0 µM); 12% in assay [6] (setting [7]); 72% (active) in assay [6] (setting [8]); 94.3% (active) in assay [6] (at 50.0 µM).
For `COc1cc2c(cc1OC)c1c(OC)c(OC)cc3c1c1c2sc(=S)n1CC3`, the growth inhibition in assay [1] (setting [7]) is 4%; in assay [1] (setting [8]), 59%; in assay [1] (at 50.0 µM) it was 93% (active); in assay [2] (setting [7]), 14%; in assay [2] (setting [8]) it was 46%; in assay [2] (at 50.0 µM) it was 96.9% (active). Further, the growth inhibition in assay [3] (setting [7]) was 11%; in assay [3] (setting [8]), 55%; in assay [3] (at 50.0 µM), 96.1% (active); in assay [4] (setting [7]) it was 5%; in assay [4] (setting [8]), 14%; in assay [4] (at 50.0 µM), 93.8% (active). Further, the growth inhibition in assay [5] (setting [7]) is 4%; in assay [5] (setting [8]) it was 33%; in assay [5] (at 50.0 µM), 95.4% (active); in assay [6] (setting [7]), 5%; in assay [6] (setting [8]), 53%; in assay [6] (at 50.0 µM), 99% (active).
On to `CC(C)(C)c1cc(C2c3cc4c(cc3OC(O)(CO)C2C(=O)O)OCO4)cc(C(C)(C)C)c1O` (configuration not stated) (tested in a mixture with another compound), for which the growth inhibition was -23% in assay [1] (setting [7]); 39% in assay [1] (setting [8]); 49.9% in assay [1] (at 50.0 µM); -6% in assay [2] (setting [7]); 61% in assay [2] (setting [8]); 50.1% in assay [2] (at 50.0 µM). The growth inhibition in assay [3] (setting [7]) is -20%; in assay [3] (setting [8]), 50%; in assay [3] (at 50.0 µM) it was 37%; in assay [4] (setting [7]), 5%; in assay [4] (setting [8]), 68%; in assay [4] (at 50.0 µM), 72.1% (active). Also, the growth inhibition in assay [5] (setting [7]) is -10%; in assay [5] (setting [8]), 63%; in assay [5] (at 50.0 µM), 55%; in assay [6] (setting [7]), 11%; in assay [6] (setting [8]), 73% (active); in assay [6] (at 50.0 µM), 52.6%.
